Data from PubChem BioAssay AID1159580 (chemical genetic matrix, 2015).
Among all 5,500 compounds or so, about 2,000 (36%) were called active. About 18% were inconclusive and are not listed. Some of the results follow. A number with no mark means an inactive call. Cut-off read from the data, not from the text of the source: active = normalized growth mostly below about 0.91 (no sharp cut-off); inconclusive = no clear call, values can overlap the other calls; inactive = mostly above about 0.92.

Experiment: chemical genetic growth profiling, strain panel (AID 1159580);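 note: tested at 20 µM; growth read once vehicle control cultures reached saturation at 30 °C; 1 = growth at the plate median or of vehicle wells; lower values mean less growth of the strain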
Settings: growth OD
[1] = S. cerevisiae deletion strains, locus YAL013W, strain DEP1, hits give low values
[2] = S. cerevisiae deletion strains, locus YBR229C, strain ROT2, hits give low values
[3] = S. cerevisiae deletion strains, locus YDL101C, strain DUN1, hits give low values
[4] = S. cerevisiae deletion strains, locus YDL134C, strain PPH21, hits give low values
[5] = S. cerevisiae deletion strains, locus YDR150W, strain NUM1, hits give low values
[6] = S. cerevisiae deletion strains, locus YEL061C, strain CIN8, hits give low values
[7] = S. cerevisiae deletion strains, locus YGR078C, strain PAC10, hits give low values
[8] = S. cerevisiae deletion strains, locus YHR030C, strain SLT2, hits give low values
[9] = S. cerevisiae deletion strains, locus YJR043C, strain POL32, hits give low values
[10] = S. cerevisiae deletion strains, locus YJR075W, strain HOC1, hits give low values
[11] = S. cerevisiae deletion strains, locus YLR039C, strain RIC1, hits give low values
[12] = S. cerevisiae deletion strains, locus YLR262C, strain YPT6, hits give low values
[13] = S. cerevisiae deletion strains, locus YMR263W, strain SAP30, hits give low values
[14] = S. cerevisiae deletion strains, locus YMR307W, strain GAS1, hits give low values
[15] = S. cerevisiae deletion strains, locus YNL153C, strain GIM3, hits give low values
[16] = S. cerevisiae deletion strains, locus YNL322C, strain KRE1, hits give low values
[17] = S. cerevisiae deletion strains, locus YOL006C, strain TOP1, hits give low values
[18] = S. cerevisiae deletion strains, locus YPL055C, strain LGE1, hits give low values
[19] = S. cerevisiae deletion strains, locus YPL241C, strain CIN2, hits give low values
[20] = S. cerevisiae strains, strain wild type, hits give low values
[21] = S. cerevisiae deletion strains, locus YHR087W, strain rtc3, hits give low values
[22] = S. cerevisiae deletion strains, locus YJL187C, strain SWE1, hits give low values
[23] = S. cerevisiae deletion strains, locus YLR058C, strain SHM2 (second series), hits give low values
[24] = S. cerevisiae deletion strains, locus YLR085C, strain ARP6, hits give low values
[25] = S. cerevisiae deletion strains, locus YML094W, strain GIM5, hits give low values
[26] = S. cerevisiae deletion strains, locus YMR219W, strain ESC1, hits give low values
[27] = S. cerevisiae deletion strains, locus YNL298W, strain CLA4 (second series), hits give low values
[28] = S. cerevisiae deletion strains, locus YNR030W, strain Alg12, hits give low values
[29] = S. cerevisiae deletion strains, locus YPR135W, strain CTF4, hits give low values

CN(C)CCC[C@@]1(c2ccc(F)cc2)OCc2cc(C#N)ccc21
normalized growth [1]: 1.02
normalized growth (S. cerevisiae deletion strains, locus YBR021W, strain FUR4, hits give low values): 1.02
normalized growth [2]: 1.01
normalized growth (S. cerevisiae deletion strains, locus YCL029C, strain bik1, hits give low values): 1.02
normalized growth (S. cerevisiae deletion strains, locus YDL035C, strain GPR1, hits give low values): 1.02
normalized growth (S. cerevisiae deletion strains, locus YDL074C, strain BRE1, hits give low values): 1.02
normalized growth [3]: 1.02
normalized growth [4]: 1.01
normalized growth (S. cerevisiae deletion strains, locus YDL185W, strain tfp1, hits give low values): 1.03
normalized growth (S. cerevisiae deletion strains, locus YDL192W, strain arf1, hits give low values): 1.02
normalized growth (S. cerevisiae deletion strains, locus YDR101C, strain arx1, hits give low values): 1.02
normalized growth [5]: 1.02
normalized growth (S. cerevisiae deletion strains, locus YDR162C, strain NBP2, hits give low values): 1.01
normalized growth (S. cerevisiae deletion strains, locus YDR318W, strain mcm21, hits give low values): 1.03
normalized growth (S. cerevisiae deletion strains, locus YDR388W, hits give low values): 1.02
normalized growth (S. cerevisiae deletion strains, locus YDR502C, strain sam2, hits give low values): 1.02
normalized growth [6]: 1.01
normalized growth (S. cerevisiae deletion strains, locus YER110C, hits give low values): 1.03
normalized growth (S. cerevisiae deletion strains, locus YER155C, strain BEM2, hits give low values): 1.01
normalized growth (S. cerevisiae deletion strains, locus YER167W, strain BCK2, hits give low values): 1.02
normalized growth (S. cerevisiae deletion strains, locus YGL078C, strain dbp3, hits give low values): 1.03
normalized growth (S. cerevisiae deletion strains, locus YGL086W, strain mad1, hits give low values): 1.02
normalized growth (S. cerevisiae deletion strains, locus YGL248W, strain PDE1, hits give low values): 1.02
normalized growth [7]: 1.03
normalized growth (S. cerevisiae deletion strains, locus YGR135W, strain pre9, hits give low values): 1.03
normalized growth (S. cerevisiae deletion strains, locus YGR229C, strain SMI1, hits give low values): 1.02
normalized growth (S. cerevisiae deletion strains, locus YGR252W, strain gcn5, hits give low values): 1.06
normalized growth [8]: 1.01
normalized growth (S. cerevisiae deletion strains, locus YHR079C, strain IRE1 (second series), hits give low values): 1.02
normalized growth (S. cerevisiae deletion strains, locus YHR094C, strain hxt1, hits give low values): 1.02
normalized growth (S. cerevisiae deletion strains, locus YHR129C, strain ARP1, hits give low values): 1.01
normalized growth (S. cerevisiae deletion strains, locus YHR200W, strain rpn10, hits give low values): 1.02
normalized growth (S. cerevisiae deletion strains, locus YIL066C, strain RNR3, hits give low values): 1.03
normalized growth (S. cerevisiae deletion strains, locus YIL073C, strain SPO22, hits give low values): 1.06
normalized growth (S. cerevisiae deletion strains, locus YIL125W, strain kgd1, hits give low values): 1.02
normalized growth (S. cerevisiae deletion strains, locus YIR030C, strain dcg1, hits give low values): 1.02
normalized growth (S. cerevisiae deletion strains, locus YJL095W, strain BCK1, hits give low values): 1.02
normalized growth (S. cerevisiae deletion strains, locus YJL134W, strain LCB3, hits give low values): 1.03
normalized growth (S. cerevisiae deletion strains, locus YJL168C, strain set2, hits give low values): 1.02
normalized growth (S. cerevisiae deletion strains, locus YJL187C, strain SWE1 (second series), hits give low values): 1.02
normalized growth [9]: 1.01
normalized growth [10]: 1.01
normalized growth (S. cerevisiae deletion strains, locus YKL009W, strain mrt4, hits give low values): 1.03
normalized growth (S. cerevisiae deletion strains, locus YKL068W, hits give low values): 1.02
normalized growth (S. cerevisiae deletion strains, locus YKL085W, strain MDH1 (second series), hits give low values): 0.999
normalized growth (S. cerevisiae deletion strains, locus YKL085W, strain MDH1, hits give low values): 0.999
normalized growth (S. cerevisiae deletion strains, locus YKL190W, strain CNB1, hits give low values): 1.03
normalized growth (S. cerevisiae deletion strains, locus YKR001C, strain vps1, hits give low values): 1.03
normalized growth [11]: 1.04
normalized growth (S. cerevisiae deletion strains, locus YLR058C, strain SHM2, hits give low values): 1.02
normalized growth (S. cerevisiae deletion strains, locus YLR102C, strain apc9, hits give low values): 1.02
normalized growth [12]: 1.04
normalized growth (S. cerevisiae deletion strains, locus YLR268W, strain sec22, hits give low values): 1.01
normalized growth (S. cerevisiae deletion strains, locus YLR330W, strain CHS5, hits give low values): 1.01
normalized growth (S. cerevisiae deletion strains, locus YLR342W, strain FKS1 (second series), hits give low values): 1.03
normalized growth (S. cerevisiae deletion strains, locus YLR371W, strain rom2, hits give low values): 1.02
normalized growth (S. cerevisiae deletion strains, locus YLR418C, strain cdc73, hits give low values): 1
normalized growth (S. cerevisiae deletion strains, locus YML016C, strain PPZ1, hits give low values): 1.02
normalized growth (S. cerevisiae deletion strains, locus YML032C, strain rad52, hits give low values): 1.02
normalized growth (S. cerevisiae deletion strains, locus YML124C, strain tub3, hits give low values): 1.01
normalized growth (S. cerevisiae deletion strains, locus YMR078C, strain ctf18, hits give low values): 1.03
normalized growth (S. cerevisiae deletion strains, locus YMR223W, strain ubp8, hits give low values): 1.04
normalized growth [13]: 1.02
normalized growth [14]: 1.05
normalized growth (S. cerevisiae deletion strains, locus YNL067W, strain RPL9B, hits give low values): 1.02
normalized growth (S. cerevisiae deletion strains, locus YNL128W, strain TEP1, hits give low values): 1.02
normalized growth [15]: 1.01
normalized growth (S. cerevisiae deletion strains, locus YNL233W, strain BNI4, hits give low values): 1.01
normalized growth (S. cerevisiae deletion strains, locus YNL250W, strain rad50, hits give low values): 1.03
normalized growth (S. cerevisiae deletion strains, locus YNL271C, strain bni1, hits give low values): 1.03
normalized growth (S. cerevisiae deletion strains, locus YNL298W, strain CLA4, hits give low values): 1.04
normalized growth (S. cerevisiae deletion strains, locus YNL307C, strain MCK1, hits give low values): 1.02
normalized growth [16]: 1.01
normalized growth (S. cerevisiae deletion strains, locus YNR052C, strain pop2, hits give low values): 1.02
normalized growth [17]: 1.05
normalized growth (S. cerevisiae deletion strains, locus YOL012C, strain htz1): 1.16
normalized growth (S. cerevisiae deletion strains, locus YOL147C, strain pex11, hits give low values): 1.02
normalized growth (S. cerevisiae deletion strains, locus YOR061W, strain CKA2, hits give low values): 1.02
normalized growth (S. cerevisiae deletion strains, locus YOR069W, strain VPS5, hits give low values): 1.01
normalized growth (S. cerevisiae deletion strains, locus YOR136W, strain idh2, hits give low values): 1.02
normalized growth (S. cerevisiae deletion strains, locus YOR144C, strain elg1, hits give low values): 1.02
normalized growth (S. cerevisiae deletion strains, locus YOR184W, strain ser1, hits give low values): 1.03
normalized growth (S. cerevisiae deletion strains, locus YOR316C, strain cot1, hits give low values): 1.02
normalized growth [18]: 1.03
normalized growth [19]: 1.01
normalized growth (S. cerevisiae deletion strains, locus YPR119W, strain clb2, hits give low values): 1.01
normalized growth (S. cerevisiae deletion strains, locus YPR141C, strain kar3, hits give low values): 1.03
normalized growth (S. cerevisiae deletion strains, locus YPR163C, strain tif3, hits give low values): 1.02
normalized growth (S. cerevisiae deletion strains, locus YPR167C, strain met16, hits give low values): 1.02
normalized growth (S. cerevisiae deletion strains, strain wtn01, hits give low values): 1.01
normalized growth [20]: 1.02

CCCc1ccc(-c2nc(-c3ccc(C)cc3)no2)cc1
normalized growth [1]: 0.999
normalized growth [2]: 0.994
normalized growth [3]: 0.971
normalized growth [5]: 1.01
normalized growth [6]: 1.01
normalized growth [7]: 0.973
normalized growth [8]: 1
normalized growth [21]: 0.984
normalized growth [22]: 0.978
normalized growth [9]: 0.991
normalized growth [10]: 0.95
normalized growth [11]: 1.09
normalized growth [23]: 0.995
normalized growth [24]: 1.02
normalized growth [12]: 1.04
normalized growth [25]: 0.988
normalized growth [26]: 0.992
normalized growth [13]: 0.994
normalized growth [14]: 1.04
normalized growth [15]: 0.965
normalized growth [27]: 0.987
normalized growth [16]: 0.989
normalized growth [28]: 0.973
normalized growth [18]: 0.975
normalized growth [19]: 0.941
normalized growth [29]: 1.06
normalized growth [20]: 1.01

CCCc1ccc(/C(C)=N\O)cc1
normalized growth [1]: 0.939
normalized growth [2]: 0.921 (active)
normalized growth [3]: 0.955
normalized growth [4]: 0.965
normalized growth [5]: 0.858
normalized growth [6]: 0.902 (active)
normalized growth [7]: 0.93
normalized growth [8]: 0.778
normalized growth [21]: 0.909 (active)
normalized growth [22]: 0.926 (active)
normalized growth [9]: 0.949
normalized growth [10]: 0.816 (active)
normalized growth [11]: 0.777 (active)
normalized growth [23]: 0.92 (active)
normalized growth [24]: 0.756 (active)
normalized growth [12]: 0.834
normalized growth [25]: 0.947
normalized growth [26]: 0.932 (active)
normalized growth [13]: 0.963
normalized growth [14]: 1.18
normalized growth [15]: 0.946
normalized growth [27]: 0.94
normalized growth [16]: 0.919 (active)
normalized growth [28]: 0.96
normalized growth [17]: 0.945
normalized growth [18]: 0.848
normalized growth [19]: 0.949
normalized growth [29]: 0.518 (active)

C/C(=N/O)c1ccc2c(c1)C(C)(C)CCC2(C)C
normalized growth [1]: 1.01
normalized growth [2]: 0.987
normalized growth (S. cerevisiae deletion strains, locus YCL061C, strain MRC1, hits give low values): 0.964
normalized growth [3]: 1.01
normalized growth [4]: 0.99
normalized growth [5]: 0.985
normalized growth [6]: 0.995
normalized growth [7]: 0.981
normalized growth [8]: 0.984
normalized growth [21]: 0.977
normalized growth [22]: 0.976
normalized growth [9]: 0.989
normalized growth [10]: 0.954
normalized growth [11]: 0.847
normalized growth [23]: 0.985
normalized growth [24]: 0.963
normalized growth [12]: 0.939
normalized growth [25]: 0.992
normalized growth [26]: 0.991
normalized growth [13]: 0.979
normalized growth [14]: 0.92
normalized growth [15]: 0.967
normalized growth [27]: 0.962
normalized growth [16]: 0.995
normalized growth [28]: 0.958
normalized growth [18]: 0.996
normalized growth [19]: 0.953
normalized growth [29]: 0.915
